# Values without a mark were called inactive. Inconclusive results are not listed. A call without a number means that no potency is given here. Activity calls are given as the source filed them. Unless noted, calls follow the shape of the dose curve; as a rule, active = well fitted curve in the direction sought with a large enough effect in the repeat runs; inconclusive = weak or mixed curves; inactive = no such curve, though single readings can be large; an effect the other way counts as inactive or inconclusive.
# Key:
# [1] = Human pregnane X receptor (PXR) small molecule agonists, qHTS cell viability counter screen (AID 1346977); also: nearly all actives have a fitted effect of over 50% in size; also: potency is read from the fitted curve at half-maximal effect
# Summary of the method: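 HepG2 cells stably carrying the PXR-Luc reporter are cultured with 5% charcoal-stripped FBS and treated with compounds for 24hr. CellTiter-Fluor is added at 23hr and fluorescence is read after 1hr.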
# [2] = Caspase-3/7 induction in HepG2 cells by small molecules, qHTS assay (AID 1346978); also: nearly all actives have a fitted effect of over 15% in size
# Summary of the method: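 Wild-type HepG2 cells (2,000/well) were settled 5 h at 37 C, 5% CO2, then exposed to compounds in DMSO for 17 h. Caspase-3/7 activity was read by luminescence 30 min after adding Caspase-Glo 3/7 reagent at room temperature.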
# [3] = Caspase-3/7 induction in CHO-K1 cells by small molecules, qHTS cell viability counter screen (AID 1346979); also: nearly all actives have a fitted effect of over 35% in size; also: potency is read from the fitted curve at half-maximal effect
# Summary of the method: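 Seeding: 1,500 CHO-K1 cells/well. Rest: 5hr, 37C. Treatment: compounds in DMSO, 16hr. Read: CellTiter-Fluor, 1hr, fluorescence.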
# [4] = Caspase-3/7 induction in CHO-K1 cells by small molecules, qHTS assay (AID 1346980); also: nearly all actives have a fitted effect of over 15% in size
# Summary of the method: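 Wild-type cells were seeded at 1,500 per well and settled 5 hr at 37 C, 5% CO2, then exposed to DMSO-dissolved compounds for 17 hr. Caspase-Glo 3/7 reagent was added, and luminescence was read after 30min at room temperature.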
# [5] = Caspase-3/7 induction in HepG2 cells by small molecules, qHTS cell viability counter screen (AID 1346981); also: series mostly up to about 92 µM; nearly all actives have a fitted effect of over 30% in size
# Summary of the method: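 Viability determined by CellTiter-Fluor fluorescence in HepG2 wells also used for the luminescent Caspase-Glo 3/7 read. Compounds were present for 16 hr at 37 C, 5% CO2 before reagent addition.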
# [6] = biological target: Nuclear receptor subfamily 1 group I member 2 (Homo sapiens) (UniProt O75469); assay: Human pregnane X receptor (PXR) small molecule agonists, qHTS assay (AID 1346982); also: nearly all actives have a fitted effect of over 35% in size; also: potency is read from the fitted curve at half-maximal effect
# Summary of the method: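 Compound-induced hPXR transactivation of a CYP3A4 luciferase reporter was scored in HepG2 PXR-Luc cells over 24 hr at 37 C, 5% CO2, by luminescence.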
# [7] = biological target: Acetylcholinesterase (Homo sapiens) (UniProt P22303); assay: Acetylcholinesterase (AChE) small molecule antagonists: colormetric cell-based qHTS assay (AID 1347395; calls by dose curve; also: nearly all actives have a fitted effect of over 30% in size; also: potency is read from the fitted curve at half-maximal effect)
# Summary of the method: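 Quantitative HTS in attached SH-SY5Y cells: 30 min compound exposure, then 90 min with acetylthiocholine and DTNB at 37 C; colour from thiocholine reports AChE activity.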
# [8] = biological target: Acetylcholinesterase (Homo sapiens) (UniProt P22303); assay: Acetylcholinesterase (AChE) small molecule antagonists: enzyme-based qHTS assay (AID 1347397; calls by dose curve; also: nearly all actives have a fitted effect of over 55% in size; also: potency is read from the fitted curve at half-maximal effect); settings: Potency: AChE enzyme activity inhibition
# Summary of the method: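 Human recombinant acetylcholinesterase; substrate acetylthiocholine; thiocholine quantified with DTNB (colorimetric). Compound preincubation 30 min RT; reaction 10 min RT.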
# [9] = biological target: Acetylcholinesterase (Homo sapiens) (UniProt P22303); assay: Acetylcholinesterase (AChE) small molecule antagonists: fluorescence cell-based qHTS assay (AID 1347398; calls by dose curve; also: nearly all actives have a fitted effect of over 50% in size; also: potency is read from the fitted curve at half-maximal effect); settings: Potency: AChE activity
# Summary of the method: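 Thiocholine generated from acetylthiocholine by SH-SY5Y cell AChE is detected with Thiolite Green (Ex/Em 490/520 nm) after 40 min at room temperature, following 30 min compound pretreatment at 37 C.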
# [10] = biological target: Acetylcholinesterase (Homo sapiens) (UniProt P22303); assay: Acetylcholinesterase (AChE) small molecule antagonists: enzyme-based qHTS assay with human liver microsomes (AID 1347399; calls by dose curve; also: nearly all actives have a fitted effect of over 60% in size; also: potency is read from the fitted curve at half-maximal effect); settings: Potency: qHTS inhibition
# Summary of the method: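 Recombinant human AChE (50 mU/mL in the enzyme mix) and human liver microsomes (0.25 mg/mL final) were preincubated with compound and NADPH (0.25 mg/mL final) for 30 min at 37 C. Acetylthiocholine/DTNB was then added; thiocholine was read colorimetrically after 10 min at room temperature.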
# [11] = biological target: Cytochrome P450 2D6 (Homo sapiens) (UniProt P10635); assay: Cytochrome P450 Family 2 Subfamily D Member 6 (CYP2D6) small molecule antagonists: luciferase reporter qHTS assay (AID 1671196); also: nearly all actives have a fitted effect of over 50% in size; also: potency is read from the fitted curve at half-maximal effect
# Summary of the method: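 Each well received CYP2D6 with its proluciferin substrate and chemical, sat 10 min, then got NADPH regeneration solution for 1 h at room temperature. Luminescence in RLU served as the activity measure.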
# [12] = biological target: Voltage-gated inwardly rectifying potassium channel KCNH2 (Homo sapiens) (UniProt Q12809); assay: Human Ether-a-go-go-Related Gene (hERG) channel small molecule antagonists: fluorescence cell-based qHTS assay (AID 1671200);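 also: hERG-expressing U2OS cells given a thallium stimulus after FluxOR II dye loading; series mostly up to about 77 µM; nearly all actives have a fitted effect of over 50% in size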
# Summary of the method: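 First, 1000 cells per well are seeded and cultured overnight at 37 C. Next, FluxOR II dye is loaded for 1 h at room temperature, protected from light. After 10 more minutes, stimulus is added and fluorescence is read.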
# [13] = biological target: Cytochrome P450 2C9 (Homo sapiens) (UniProt P11712); assay: Cytochrome P450 Family 2 Subfamily C Member 9 (CYP2C9) small molecule antagonists: luciferase reporter qHTS assay (AID 1671198); also: nearly all actives have a fitted effect of over 50% in size; also: potency is read from the fitted curve at half-maximal effect
# Summary of the method: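 CYP2C9 activity was measured with a P450-Glo proluciferin substrate. Enzyme–substrate mix was held with compound for 10 min at room temperature, then NADPH regeneration solution was added for 1 h at 37C. Luciferin product was read as luminescence.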
# [14] = biological target: Cytochrome P450 1A2 (Homo sapiens) (UniProt P05177); assay: Cytochrome P450 Family 1 Subfamily A Member 2 (CYP1A2) small molecule antagonists: luciferase reporter qHTS assay (AID 1671199); also: nearly all actives have a fitted effect of over 50% in size; also: potency is read from the fitted curve at half-maximal effect
# Summary of the method: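 Enzymatic CYP1A2 assay, human, luminescent: 10 min compound–enzyme–substrate preincubation, 1 h NADPH-dependent turnover, 20 min detection step, room temperature throughout. Reduced light indicates lower CYP1A2 activity.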
# [15] = biological target: Cytochrome P450 3A4 (Homo sapiens) (UniProt P08684); assay: Cytochrome P450 Family 3 Subfamily A Member 4 (CYP3A4) small molecule antagonists: luciferase reporter qHTS assay (AID 1671201)
# Summary of the method: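 Enzyme and proluciferin substrate are mixed with test chemicals for 10 min, then NADPH regeneration system drives turnover for 1 h at room temperature. A detection reagent halts the reaction; luminescence after 20 min gives relative activity.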
# [16] = biological target: Cytochrome P450 2C19 (Homo sapiens) (UniProt P33261); assay: Cytochrome P450 Family 2 Subfamily C Member 19 (CYP2C19) small molecule antagonists: luciferase reporter qHTS assay (AID 1671197); also: nearly all actives have a fitted effect of over 65% in size; also: potency is read from the fitted curve at half-maximal effect
# Summary of the method: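 Light output is proportional to CYP2C19 activity: proluciferin substrate is converted to luciferin, then detected by a luciferin detection reagent that also stops the 1 h, 37C NADPH-driven reaction. Ketoconazole serves as positive control.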
# Acetylcholinesterase (Homo sapiens), sequence (P22303 whole entry, looked up): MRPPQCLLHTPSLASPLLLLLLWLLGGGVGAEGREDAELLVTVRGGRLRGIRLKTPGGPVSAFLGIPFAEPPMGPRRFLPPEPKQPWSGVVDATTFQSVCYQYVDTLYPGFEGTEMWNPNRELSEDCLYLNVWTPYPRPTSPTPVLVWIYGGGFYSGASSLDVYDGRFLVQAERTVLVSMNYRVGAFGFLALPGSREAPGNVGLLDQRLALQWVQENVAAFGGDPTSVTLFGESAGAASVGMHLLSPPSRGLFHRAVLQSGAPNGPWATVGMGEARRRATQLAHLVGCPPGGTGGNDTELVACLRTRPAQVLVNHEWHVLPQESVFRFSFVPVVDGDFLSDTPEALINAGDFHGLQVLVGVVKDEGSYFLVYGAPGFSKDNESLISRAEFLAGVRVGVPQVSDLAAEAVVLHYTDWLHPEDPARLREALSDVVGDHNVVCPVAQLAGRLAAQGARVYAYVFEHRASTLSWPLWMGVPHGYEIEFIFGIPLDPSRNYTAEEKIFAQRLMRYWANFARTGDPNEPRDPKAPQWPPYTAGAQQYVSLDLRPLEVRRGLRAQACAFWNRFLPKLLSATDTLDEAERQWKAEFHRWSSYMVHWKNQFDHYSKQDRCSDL
# Cytochrome P450 2C19 (Homo sapiens), sequence (P33261 whole entry, looked up): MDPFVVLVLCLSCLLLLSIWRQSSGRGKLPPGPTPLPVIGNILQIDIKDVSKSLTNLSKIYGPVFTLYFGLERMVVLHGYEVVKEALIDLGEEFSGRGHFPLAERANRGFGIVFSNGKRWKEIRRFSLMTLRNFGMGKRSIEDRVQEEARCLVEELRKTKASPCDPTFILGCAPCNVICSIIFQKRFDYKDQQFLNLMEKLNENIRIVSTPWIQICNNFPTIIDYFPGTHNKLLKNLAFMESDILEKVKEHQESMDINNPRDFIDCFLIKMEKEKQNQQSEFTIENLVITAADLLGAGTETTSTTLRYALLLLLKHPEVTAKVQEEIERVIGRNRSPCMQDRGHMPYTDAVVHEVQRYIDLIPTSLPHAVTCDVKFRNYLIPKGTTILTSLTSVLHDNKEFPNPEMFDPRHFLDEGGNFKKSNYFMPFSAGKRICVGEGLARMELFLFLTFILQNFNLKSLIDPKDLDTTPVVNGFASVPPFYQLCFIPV
# Nuclear receptor subfamily 1 group I member 2 (Homo sapiens), sequence (O75469 whole entry, looked up): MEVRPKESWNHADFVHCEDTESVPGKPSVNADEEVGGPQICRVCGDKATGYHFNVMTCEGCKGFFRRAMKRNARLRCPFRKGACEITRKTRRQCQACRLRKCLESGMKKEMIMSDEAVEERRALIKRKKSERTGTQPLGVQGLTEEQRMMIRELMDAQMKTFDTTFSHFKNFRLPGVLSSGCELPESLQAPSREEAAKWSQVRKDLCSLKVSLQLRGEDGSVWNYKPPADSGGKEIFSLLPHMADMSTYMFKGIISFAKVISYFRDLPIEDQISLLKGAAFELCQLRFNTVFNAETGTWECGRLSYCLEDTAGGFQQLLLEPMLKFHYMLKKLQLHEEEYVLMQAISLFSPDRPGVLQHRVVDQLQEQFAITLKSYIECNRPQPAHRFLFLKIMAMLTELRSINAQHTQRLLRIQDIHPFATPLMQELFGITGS
# Cytochrome P450 2D6 (Homo sapiens), sequence (P10635 whole entry, looked up): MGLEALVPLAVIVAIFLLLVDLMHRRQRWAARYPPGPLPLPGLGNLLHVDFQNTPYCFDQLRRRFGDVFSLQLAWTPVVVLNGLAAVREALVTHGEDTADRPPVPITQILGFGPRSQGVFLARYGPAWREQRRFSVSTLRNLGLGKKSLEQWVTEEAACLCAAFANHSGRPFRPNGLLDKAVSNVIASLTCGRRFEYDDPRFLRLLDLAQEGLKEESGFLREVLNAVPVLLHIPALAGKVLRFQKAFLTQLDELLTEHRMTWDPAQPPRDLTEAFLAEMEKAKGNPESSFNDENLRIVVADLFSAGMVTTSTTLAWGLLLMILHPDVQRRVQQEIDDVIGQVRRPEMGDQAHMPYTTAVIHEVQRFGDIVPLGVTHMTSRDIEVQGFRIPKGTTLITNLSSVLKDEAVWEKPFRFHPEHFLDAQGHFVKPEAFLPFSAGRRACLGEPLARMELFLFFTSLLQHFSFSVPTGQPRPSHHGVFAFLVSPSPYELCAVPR
# Voltage-gated inwardly rectifying potassium channel KCNH2 (Homo sapiens), sequence (Q12809 whole entry, looked up): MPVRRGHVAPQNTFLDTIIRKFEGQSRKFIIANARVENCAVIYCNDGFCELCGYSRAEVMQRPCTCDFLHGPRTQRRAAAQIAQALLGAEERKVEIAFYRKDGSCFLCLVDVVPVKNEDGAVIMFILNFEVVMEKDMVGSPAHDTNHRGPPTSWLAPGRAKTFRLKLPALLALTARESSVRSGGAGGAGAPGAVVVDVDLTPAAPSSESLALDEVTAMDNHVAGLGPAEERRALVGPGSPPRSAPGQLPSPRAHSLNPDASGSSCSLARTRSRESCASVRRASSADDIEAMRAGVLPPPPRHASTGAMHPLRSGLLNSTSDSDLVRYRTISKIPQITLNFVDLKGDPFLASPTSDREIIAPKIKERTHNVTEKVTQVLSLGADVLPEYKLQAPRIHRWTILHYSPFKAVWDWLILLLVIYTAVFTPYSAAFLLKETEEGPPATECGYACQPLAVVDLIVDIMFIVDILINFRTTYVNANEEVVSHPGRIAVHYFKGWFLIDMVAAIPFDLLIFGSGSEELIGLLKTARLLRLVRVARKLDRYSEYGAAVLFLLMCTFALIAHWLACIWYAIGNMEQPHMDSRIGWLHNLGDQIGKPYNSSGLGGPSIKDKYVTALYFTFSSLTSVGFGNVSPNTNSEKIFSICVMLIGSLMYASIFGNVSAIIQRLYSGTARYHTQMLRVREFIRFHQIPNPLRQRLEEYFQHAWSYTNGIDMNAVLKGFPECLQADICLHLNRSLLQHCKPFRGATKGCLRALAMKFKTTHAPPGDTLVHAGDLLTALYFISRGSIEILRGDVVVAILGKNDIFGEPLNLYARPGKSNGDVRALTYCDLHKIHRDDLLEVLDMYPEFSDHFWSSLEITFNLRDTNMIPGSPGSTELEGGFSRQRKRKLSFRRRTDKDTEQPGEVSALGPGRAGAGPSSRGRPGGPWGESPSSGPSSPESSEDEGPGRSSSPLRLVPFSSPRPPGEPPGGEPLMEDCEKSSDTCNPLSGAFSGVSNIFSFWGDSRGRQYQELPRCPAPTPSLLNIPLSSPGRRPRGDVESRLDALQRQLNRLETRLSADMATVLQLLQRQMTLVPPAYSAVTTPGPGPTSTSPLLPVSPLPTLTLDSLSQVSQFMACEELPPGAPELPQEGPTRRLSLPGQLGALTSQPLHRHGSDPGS
# Cytochrome P450 2C9 (Homo sapiens), sequence (P11712 whole entry, looked up): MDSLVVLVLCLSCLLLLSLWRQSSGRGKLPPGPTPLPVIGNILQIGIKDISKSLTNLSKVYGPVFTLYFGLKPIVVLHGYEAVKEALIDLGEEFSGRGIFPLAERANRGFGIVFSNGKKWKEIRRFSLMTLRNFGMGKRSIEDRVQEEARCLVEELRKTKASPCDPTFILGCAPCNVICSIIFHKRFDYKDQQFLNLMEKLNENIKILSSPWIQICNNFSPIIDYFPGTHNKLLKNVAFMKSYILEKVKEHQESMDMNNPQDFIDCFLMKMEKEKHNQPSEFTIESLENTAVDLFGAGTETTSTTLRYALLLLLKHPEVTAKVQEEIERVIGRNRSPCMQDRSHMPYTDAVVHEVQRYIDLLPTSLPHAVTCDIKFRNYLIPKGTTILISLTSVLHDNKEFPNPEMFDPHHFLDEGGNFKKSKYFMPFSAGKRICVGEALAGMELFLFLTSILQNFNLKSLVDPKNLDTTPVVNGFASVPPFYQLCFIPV
# Cytochrome P450 3A4 (Homo sapiens), sequence (P08684 whole entry, looked up): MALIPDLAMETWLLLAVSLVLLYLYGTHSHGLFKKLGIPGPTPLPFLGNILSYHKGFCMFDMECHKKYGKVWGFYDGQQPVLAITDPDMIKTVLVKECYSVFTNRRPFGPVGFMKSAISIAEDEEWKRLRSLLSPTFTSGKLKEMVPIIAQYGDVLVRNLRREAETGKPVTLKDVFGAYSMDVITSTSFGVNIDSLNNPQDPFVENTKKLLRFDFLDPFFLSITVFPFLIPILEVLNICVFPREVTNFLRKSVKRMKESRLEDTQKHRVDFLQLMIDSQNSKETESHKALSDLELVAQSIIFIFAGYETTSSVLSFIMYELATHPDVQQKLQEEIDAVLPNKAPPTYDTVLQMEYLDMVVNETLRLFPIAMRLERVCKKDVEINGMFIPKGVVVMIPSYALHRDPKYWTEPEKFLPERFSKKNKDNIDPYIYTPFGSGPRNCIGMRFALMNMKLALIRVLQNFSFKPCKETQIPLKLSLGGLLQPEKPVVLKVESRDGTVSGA
# Cytochrome P450 1A2 (Homo sapiens), sequence (P05177 whole entry, looked up): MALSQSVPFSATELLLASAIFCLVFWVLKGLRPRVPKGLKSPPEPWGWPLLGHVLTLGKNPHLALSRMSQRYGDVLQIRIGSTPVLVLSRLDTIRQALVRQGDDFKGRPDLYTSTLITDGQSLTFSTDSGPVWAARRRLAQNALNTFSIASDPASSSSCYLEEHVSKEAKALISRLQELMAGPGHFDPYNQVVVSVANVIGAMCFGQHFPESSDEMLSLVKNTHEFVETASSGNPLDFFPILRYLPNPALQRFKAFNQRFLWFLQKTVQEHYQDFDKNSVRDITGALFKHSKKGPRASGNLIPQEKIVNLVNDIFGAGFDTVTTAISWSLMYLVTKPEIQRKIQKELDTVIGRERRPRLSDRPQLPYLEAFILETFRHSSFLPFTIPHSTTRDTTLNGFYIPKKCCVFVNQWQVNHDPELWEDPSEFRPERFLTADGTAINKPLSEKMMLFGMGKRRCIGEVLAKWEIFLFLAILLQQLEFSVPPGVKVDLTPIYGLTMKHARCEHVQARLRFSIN
SMILES,Potency [1],Potency [2],Potency [3],Potency [4],Potency [5],Potency [6],Potency [7],Potency [8],Potency [9],Potency [10],Potency [11],Potency [12],Potency [13],Potency [14],Potency [15],Potency [16]
CCCCc1ccc(O)cc1,inactive,inactive,inactive,inactive,inactive,inactive,inactive,inactive,inactive,inactive,inactive,inactive,–,–,–,–
c1cc[c]([Hg][c]2ccccc2)cc1,68.6 µM (active),inactive,68.6 µM (active),inactive,inactive,10.9 µM (active),inactive,inactive,inactive,inactive,1 µM (active),inactive,31.7 µM (active),10 µM (active),inactive,–
O=C1OC(=O)C2C1C1(Cl)C(Cl)=C(Cl)C2(Cl)C1(Cl)Cl (stereo not given),inactive,inactive,inactive,inactive,inactive,inactive,inactive,inactive,inactive,inactive,inactive,inactive,inactive,inactive,inactive,–
CC1=NNC(=O)N(/N=C/c2cccnc2)C1,inactive,inactive,inactive,inactive,inactive,inactive,inactive,inactive,inactive,inactive,inactive,inactive,–,35.6 µM (active),inactive,–
CC1CN1P(=O)(N1CC1C)N1CC1C (stereo not given),inactive,inactive,inactive,inactive,inactive,inactive,inactive,inactive,inactive,inactive,–,inactive,inactive,inactive,inactive,inactive
CCCCOP(=O)(O)OCCCC,inactive,inactive,inactive,inactive,inactive,inactive,inactive,inactive,inactive,inactive,–,inactive,–,inactive,inactive,56.4 µM (active)
CCC1(c2ccccc2)C(=O)N=C(O)NC1=O (stereo not given),inactive,inactive,inactive,inactive,inactive,53 µM (active),inactive,inactive,inactive,inactive,inactive,inactive,61.6 µM (active),–,inactive,–
CCCCOC(=O)c1ccccc1C(=O)O,inactive,inactive,inactive,inactive,inactive,inactive,inactive,inactive,inactive,inactive,inactive,inactive,–,inactive,inactive,–
COP(=S)(OC)Oc1ccc(S(N)(=O)=O)cc1,inactive,inactive,inactive,inactive,inactive,inactive,inactive,inactive,inactive,inactive,–,inactive,3.47 µM (active),–,–,1.38 µM (active)
O=[N+]([O-])c1ccc2c3c(cccc13)CC2,inactive,inactive,inactive,inactive,inactive,54.5 µM (active),inactive,inactive,inactive,inactive,inactive,inactive,inactive,–,–,–
CCC#N,inactive,inactive,inactive,inactive,inactive,inactive,inactive,inactive,inactive,inactive,inactive,inactive,inactive,–,inactive,–
Cc1cc(C)c(C(=O)P(=O)(C(=O)c2c(C)cc(C)cc2C)c2ccccc2)c(C)c1,inactive,inactive,inactive,inactive,inactive,24.3 µM (active),inactive,inactive,inactive,inactive,–,inactive,35.6 µM (active),71 µM (active),–,35.6 µM (active)
CCCSC(=O)Cl,inactive,inactive,inactive,inactive,inactive,inactive,inactive,inactive,inactive,inactive,inactive,inactive,inactive,–,inactive,–
CNC(=O)O/N=C(\C)SC,inactive,inactive,inactive,inactive,inactive,inactive,1.59 µM (active),2.83 µM (active),1.26 µM (active),17.8 µM (active),–,inactive,inactive,inactive,inactive,–

# — PubChem BioAssay (Tox21)
